IL1B secr inh = qHTS for Inhibitors of Inflammasome Signaling: IL-1-beta AlphaLISA Primary Screen; AID 743279, 2014; 360,000 compounds, 4.7% hits; activity change, % at 57.5 µM; THP-1 LPS/ATP IL-1B secretion, AlphaLISA, 16 h; stronger effect = lower value; in the data active = activity change below about -50%; inconclusive = mostly about -30% to -49%; note: % is set by controls: 0 for no effect and ±100 for the full control effect
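THP-1 cells pretreated 1 hr with compounds (up to 57.5 uM final), then stimulated with LPS (250 ng/mL final) plus ATP (1.25 mM final); secreted IL-1B measured by AlphaLISA after 16 hr, decreased signal indicating inhibition.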
SW480 rereplic = A quantitative high throughput screen for small molecules that induce DNA re-replication in SW480 colon adenocarcinoma cells | SW480 DNA re-replication, Hoechst DNA content imaging, 48 h | Potency, µM (highest dose often 46.1 µM), for the others: top-dose re-replication activation, usual class: activators | 340,000 compounds, 1.8% hits; note: potency is the fitted concentration of half-maximal effect; % of control where 0% means no effect; nearly all actives have a fitted effect of over 55% in size
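Per well, 250 cells were exposed to pinned compound for 48 hr. Nuclear DNA was visualised with Hoechst (40 min, 37 C) and total object intensity recorded by fluorescence scanning.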
MCF10A rerep = A quantitative high throughput screen for small molecules that induce DNA re-replication in MCF 10a normal breast cells; MCF 10A DNA re-replication, Hoechst nuclear intensity, 48 h; Potency, µM (titrated, usually from 46.1 µM), inactives show at the highest dose activity, positive = re-replication, most hits filed as activators; 350,000 compounds, 2.9% hits; AID 624296, 2012; note: potency is the fitted concentration of half-maximal effect; % of control where 0% means no effect; nearly all actives have a fitted effect of over 50% in size
TDP1 cell CPT = qHTS for Inhibitors of human tyrosyl-DNA phosphodiesterase 1 (TDP1): qHTS in cells in presence of CPT; 420,000 compounds, 12% hits; chicken DT40 Tdp1-/-;hTDP1 cells + 20 nM CPT, ATP luminescence, 48 h; Potency, µM (highest dose often 46.2 µM), for the others: at the top dose activity change, negative = growth inhibition, most hits filed as inhibitors; note: potency is the fitted concentration of half-maximal effect; % is set by controls: 0 for no effect and ±100 for the full control effect; nearly all actives have a fitted effect of over 55% in size
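Cell growth measured by CellTiter-Glo luminescence after a minimum 48 h, 37 C compound exposure with 20 nM CPT in Tdp1-knockout DT40 cells stably expressing hTDP1, seeded 400/well; qHTS titration format.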
DT40 TDP1 no CPT = qHTS for Inhibitors of human tyrosyl-DNA phosphodiesterase 1 (TDP1): qHTS in cells in absence of CPT | AID 686978, 2013 | Potency, µM (series often up to 46.2 µM), without a hit: at the highest dose activity change, negative = growth inhibition, hits mostly inhibitors | 420,000 compounds, 15% hits | DT40 Tdp1-/- hTDP1 cells, no CPT, ATP luminescence, 48 h; note: potency is the fitted concentration of half-maximal effect; % is set by controls: 0 for no effect and ±100 for the full control effect; nearly all actives have a fitted effect of over 55% in size
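Cells were dispensed at 400 per well, compounds added by pin tool, plates incubated ≥48 hr at 37 °C, then CellTiter-Glo added for 30 min at room temperature before luminescence reading. Line: DT40 Tdp1-/- complemented with hTDP1; camptothecin omitted.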
BCR signal inh = qHTS Assay to Find Inhibitors of Chronic Active B-Cell Receptor Signaling; ABC-DLBCL IkBa-CBG/CBR reporter, luminescence ratio, 4 h; Potency, µM (series often up to 46.1 µM), without a hit: top-dose activity change, negative = inhibition, hits mostly inhibitors; 340,000 compounds, 0.05% hits; AID 493014, 2011; active = well fitted inhibition curve with a large enough effect in the signal ratio, with a control signal flat, not every such curve was filed as active; inconclusive = small, poorly fitted or top-dose-only effect, or effect the other way, or a change in a side signal; the % refers to the signal ratio;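 note: potency is the fitted concentration of half-maximal effect; plate controls were basal doxycycline-induced cells for no effect and cells given 10 µM MG132 for full effect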
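TMD8 human ABC-DLBCL cells with doxycycline-inducible IκBα–green luciferase fusion and unfused red luciferase, in 0.5% FBS medium; compounds up to 46 uM, 4 h at 37C. Green/red luminescence ratio, filter-overlap corrected, fitted to concentration-response curves.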
Active calls of the source: *; ? = inconclusive; . = no result given; [ ] = another dose, or the depositor's remark. Sampled rows, rich in hits. Any-hit rate of the full collection: about 19%. Unless noted, calls come from the whole dose curve; as a rule, active = well fitted curve in the direction sought with a large enough effect; inconclusive = small, poorly fitted or top-dose-only effect, or another doubt; inactive = no such curve, though single readings can be large; an effect the other way counts as inactive or inconclusive.

SMILES	IL1B secr inh	SW480 rereplic	MCF10A rerep	TDP1 cell CPT	DT40 TDP1 no CPT	BCR signal inh
CCOC(=O)C1(CCc2ccccc2)CCN(Cc2nccn2CC)CC1	6	2%	20%	?	18µM*	-13%
COCCCn1cnc2c(c1=O)c1nc3ccccc3nc1n2CCc1ccccc1	?	-3%	6%	?	18µM*	-4%
CCc1ccc(-c2nc(CS(=O)CC(=O)NCCc3ccc(C)cc3)c(C)o2)cc1 (stereo not given)	.	.	.	23µM*	?	-25%
COc1ccc(CCNC(=O)c2cc3c(=O)n4ccccc4nc3n(CC3CCCO3)c2=N)cc1OC (stereo not given)	-14	-5%	-35%	21µM*	?	20%
O=C(NCC1(c2ccccc2)CCCC1)c1ccccc1Br	0	4%	?	16µM*	?	0%
O=[N+]([O-])c1ccc(N=Nc2ccc(O)cc2O)cc1	-92*	?	?	?	-6%	?
Cc1ccc(NC(=O)CCc2c(C)nn(-c3ccc(N4CCCCC4)nn3)c2C)cc1F	?	6%	6%	?	?	2%
CS(=O)(=O)NCC(c1cccnc1)N1CCN(c2ccccc2F)CC1 (stereo not given)	6	?	-3%	-3%	-13%	-1%
Cn1cc(CNC2CCN(c3cccc(NC(=O)c4cccnc4)c3)CC2)cn1	.	.	.	7%[9.04 µM]	-2%	.
COc1ccc(OC)c(NC(=O)Nc2ccccc2C)c1	-18	-9%	?	0%	-10%	?
O=C(/C(=C/O)N=Nc1ccc(Cl)cc1)c1ccncc1	-7	?	?	15µM*	26µM*	?
CSCCC(NS(=O)(=O)c1ccc(Cl)cc1)C(=O)OCC(=O)c1ccc(F)cc1 (stereo not given)	11	-4%	-4%	6%	-25%	?
COc1cc(SC)ccc1C(=O)Nc1cc(C)c(OCC(=O)N2CCOCC2)c(C)c1	15	9%	2%	?	23µM*	0%
CC(C)Oc1cccc(C(=O)C2CCCN(Cc3cccn3-c3cccnc3)C2)c1 (stereo not given)	?	1%	0%	?	13µM*	3%
Cc1cc(C)c(CN2CCN(C(=O)Cn3cnc(C(=O)Nc4ccc(C)c(C)c4)n3)CC2)c(C)c1	-7	?	?	?	-82%	0%
O=C1Nc2cc(C(=O)NCCCN3CCCC3)ccc2S/C1=C/c1ccccc1F	?	18µM*	?	18µM*	?	-2%
COc1cc(/C=C/c2ccc3cccc(O)c3n2)ccc1O	?	24%	12µM*	?	16µM*	?
COc1cc(=O)n2c(c1C(=O)NC(C)c1ccco1)CCN(Cc1cc3ccccc3o1)CC2 (stereo not given)	.	.	.	0%[9.04 µM]	-6%	.
COc1ccc(-c2nnn(CC(=O)N(Cc3cccs3)C(C)C(=O)NC3CCCC3)n2)cc1OC (stereo not given)	-15	-3%	7%	29µM*	?	1%
COc1ccc(Cl)cc1NC(=O)CCCS(=O)(=O)c1nc(-c2ccc(OC)c(OC)c2)cc(C(F)(F)F)n1	.	.	.	1.5µM*	2.1µM*	.
Cc1ccc(OCCNC(=O)CNC(=O)c2ccc(C)cc2)cc1	7	-2%	1%	-11%	15%	0%
Cc1cc(/C=C2\SC(=S)NC2=O)c(C)[nH]1	5	-20%	-26%	-3%	-2%	2%
O=C(c1ccccc1)C1CCN(C(=O)c2ccc(Cl)cc2)CC1	-26	-8%	-2%	?	-28%	-7%
O=C(c1ccc(Nc2cccc(C(F)(F)F)c2)nc1)N1CCCC1	-20	-7%	-6%	?	-28%	-1%

Assay outcomes from PubChem BioAssay.
